Compound activity as filed in PubChem.
Luc counter – Counterscreen for Luciferase (Kinase-Glo TM) Inhibition. 200,000 compounds, 0.28% hits. Luciferin 4-monooxygenase (Photuris pensylvanica), Q27757. Kinase-Glo luciferase, ATP luminescence, 8 min. Potency, µM (series often up to 38.3 µM), inactives show at the highest dose activity change, negative = inhibition, hits mostly inhibitors; note: % is set by controls: 0 for no effect and ±100 for the full control effect; nearly all actives have a fitted effect of over 60% in size
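Inhibition of Kinase-Glo luciferase light generation was assessed at 10 uM ATP in pH 7.2 imidazole buffer, with luminescence measured after eight minutes at ambient temperature.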
NPC1 prom act – qHTS Assay for NPC1 Promoter Activators | 320,000 compounds, 2.4% hits | Potency, µM (series often up to 9.22 µM), without a hit: at the highest dose activation, hits mostly activators | Huh7 NPC1 promoter luciferase reporter, 24 h; note: % of control where 0% means no effect; nearly all actives have a fitted effect of over 60% in size
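Quantitative HTS used a cell-based reporter: Huh7 cells stably bearing the NPC1 promoter upstream of luciferase were treated with compounds for 24 h, and promoter activation was read as luminescence.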
Rab9 promoter act – qHTS Assay for Rab9 Promoter Activators | Huh7 Rab9 promoter-luciferase reporter, luminescence, 24 h | Potency, µM (series often up to 9.22 µM), for the others: at the highest dose activation, negative = inhibition, actives largely listed as activators | 320,000 compounds, 2.8% hits; note: % of control where 0% means no effect; nearly all actives have a fitted effect of over 60% in size
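Measured in stably transfected Huh7 cells bearing a Rab9 promoter–luciferase construct: 24 h compound treatment at 37 °C, followed by luminescence detection.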
FLuc counter – qHTS profiling assay for firefly luciferase inhibitor/activator using purifed enzyme and Km concentrations of substrates (counterscreen for miR-21 project). Potency, µM (top dose mostly 57.5 µM), without a hit: top-dose activity change, negative = inhibition, most hits filed as inhibitors. purified FLuc, Km substrates, luminescence inhibition. 360,000 compounds, 6.9% hits. Luciferin 4-monooxygenase (Photinus pyralis), P08659. AID 588342, 2011;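 note: plate controls were vehicle for no effect and reference inhibitor for full effect; nearly all actives have a fitted effect of over 55% in size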
Target sequence (P08659 whole entry, looked up): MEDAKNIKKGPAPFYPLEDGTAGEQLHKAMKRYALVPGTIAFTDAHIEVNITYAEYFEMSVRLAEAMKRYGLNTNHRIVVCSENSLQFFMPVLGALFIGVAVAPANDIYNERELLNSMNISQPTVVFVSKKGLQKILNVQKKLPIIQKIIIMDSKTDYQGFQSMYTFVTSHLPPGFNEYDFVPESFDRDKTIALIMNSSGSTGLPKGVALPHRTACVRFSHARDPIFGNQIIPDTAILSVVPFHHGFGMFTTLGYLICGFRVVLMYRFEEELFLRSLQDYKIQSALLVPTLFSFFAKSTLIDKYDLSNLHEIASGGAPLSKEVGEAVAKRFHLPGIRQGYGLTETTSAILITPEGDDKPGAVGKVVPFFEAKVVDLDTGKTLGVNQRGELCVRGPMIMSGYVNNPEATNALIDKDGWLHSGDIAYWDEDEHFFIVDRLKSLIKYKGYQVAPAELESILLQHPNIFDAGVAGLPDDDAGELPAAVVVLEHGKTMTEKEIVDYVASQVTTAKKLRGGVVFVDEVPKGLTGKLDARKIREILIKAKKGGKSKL
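Biochemical qHTS of compounds, final roughly 60 µM downward over six points, against 10 nM purified firefly luciferase using Km concentrations of substrates (10 uM D-luciferin, 10 uM ATP) in Tris acetate pH 7.5 buffer; luminescence output.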
SMN2 splice up – qHTS Assay for Enhancers of SMN2 Splice Variant Expression; 210,000 compounds, 2.8% hits; AID 1458, 2008; Potency, µM (series often up to 46.1 µM), for inactives: at the highest dose activity change, positive = activation, hits mostly activators; HEK293 SMN2-luciferase splicing reporter, luminescence, 30-36 h; note: % of control where 0% means no effect; nearly all actives have a fitted effect of over 55% in size
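qHTS luciferase splicing reporter: luminescence rises when SMN2 exon 7 is included in transfected HEK293 cells. Compound exposure lasted 30-36 h at 37C, with 4.5 mM final sodium butyrate as control, followed by a ONE-Glo read.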
* marks the source's active call; other numbers are inactive results; ? = inconclusive; . = not tested or not shown; ! = a repeat was not active; [ ] = remark or other dose. A selection: hits, their analogues and other compounds. The true share with any hit is near 7.3%. Calls come from the whole dose curve; as a rule, active = well fitted curve in the direction sought with a large enough effect; inconclusive = small, poorly fitted or top-dose-only effect, or another doubt; inactive = no such curve, though single readings can be large; an effect the other way counts as inactive or inconclusive. Potency is the fitted concentration of half-maximal effect.

SMILES | Luc counter | NPC1 prom act | Rab9 promoter act | FLuc counter | SMN2 splice up
COc1ccc(CN2C(=O)c3ccccc3C2OC)cc1 (stereo not given) | . | 5% | 5% | -3% | .
O=C(c1ccccc1C(=O)N1CCN(c2ccc(F)cc2)CC1)N1CCN(c2ccc(F)cc2)CC1 | -5% | 0% | -1% | -1% | -31%
O=C(CCc1nnc(CCCc2ccccc2)o1)NC(C1CC1)C1CC1 | -4% | ? | 2.8µM* | 12µM* | 14µM*
COc1ccc(C2=NN3C(C2)c2ccccc2OC32C(=O)N(C)c3ccccc32)cc1 (stereo not given) | 2% | 3% | 4% | 11µM* | 4%
CC(=O)c1ccc(NC(=O)CN(C)S(=O)(=O)c2cnc[nH]2)cc1 | . | . | . | -10% | 1%
COc1ccc(Nc2nc(-c3cccnc3)cs2)c(OC)c1 | . | 3.5µM* | ? | 21µM* | .
Cc1ccc(NC(=O)CCC(=O)N2CCSc3ccccc32)cc1Cl | . | . | . | -15% | .
Cc1ccc(NC(=O)CN2C(=O)C(c3ccccc3)=NC2(C)C)cc1C | . | . | . | -11% | 2%
CC(=C/c1ccccc1)/C=N/NC(=O)c1ccccn1 | . | 0.45µM* | 0.45µM* | 0.6µM* | .
O=C(N/N=C/c1cc2c3c(c1O)CCCN3CCC2)c1ccccc1O | -1% | -9% | -26% | 24µM* | -102%
O=C(Nc1ccc(Cl)cc1)OCCN1CCN(Cc2ccccc2)CCC1=O | 1%[39.9 µM] | . | . | . | .
Oc1ccc(N=C/C=C/c2cccc(Br)c2)cc1-c1nc2ccccc2s1 | -1% | ? | ? | 6µM* | 76%
CN(C(=O)c1ccc2c(c1)N(Cc1ccccc1F)C(=O)c1ccccc1S2)C1CCCCC1 | . | . | . | -16% | .
Cc1ccc2nc(SCc3nc4ccccc4c(=O)[nH]3)[nH]c2c1 | -2% | ? | 2.8µM* | 9.5µM* | 22µM*
Cc1ccc(-c2ccc(/C=N/NC(N)=S)o2)cc1 | . | ? | ? | 6.7µM* | .
c1ccc(C2=NNC(=NC3CC3)SC2)cc1 | 4.5µM* | ? | 0.11µM* | 1.3µM* | 2.5µM*
COc1cc(NC(=O)c2c(C)oc3c2C2=NCCN2C=N3)cc(OC)c1OC | . | . | . | -5% | .
COc1ccc(N/C=C\C(=O)c2ccc(C)cc2)cc1OC | 1% | ? | 3.5µM* | 5.4µM* | 19%
COc1ccc2[nH]c3c(Cl)ncnc3c2c1 | . | 0% | 2% | -17% | .
Cc1ccc(OC(=O)c2sc3ncn(C)c(=O)c3c2C)cc1 | -1% | 2.8µM* | 2.8µM* | ? | 17%
O=c1cc(O)c2sc3nc4c(c(C(F)(F)F)c3c2[nH]1)CCCCC4 | . | -2% | 5% | 17µM* | .
CCN(CC)c1ccc(/C=N/NC(=O)c2cc3ccccc3[nH]2)cc1 | . | 3% | 19% | 12µM* | .
O=C(/C=C/c1ccccc1Cl)NCCc1ccccc1 | -8% | ? | ? | 19µM* | ?
COc1ccc(/C=C\C(=O)Nc2ccccc2C(=O)O)cc1OC | 4% | . | . | . | .
COc1cc(N)ccc1NC(=O)c1cc2ccccc2o1 | . | 4µM* | 3.2µM* | 11µM* | .
SMILES | Luc counter | NPC1 prom act | Rab9 promoter act | FLuc counter | SMN2 splice up
CN1CCN(C(c2ccccc2)c2sc3nc(-c4ccco4)nn3c2O)CC1 (stereo not given) | . | . | . | 2% | .
CCCNC(=O)c1cc(-c2ccc(OC)cc2)on1 | -4% | 0.89µM* | 2.8µM* | 2.4µM* | 10µM*
C/C(=N/NC(=O)c1ccc(Cl)s1)c1cccnc1 | . | 7% | 3% | 0% | .
N#C/C(=C\c1c(Cl)cccc1Cl)c1nc2ccccc2[nH]1 | . | 4% | -2% | ? | .
CCCc1nnc(NC(=O)Cc2coc3cc(C)cc(C)c23)s1 | . | . | . | -2% | 0%
CC(=O)c1ccc(NC(=O)c2ccc3c(=O)n4c(nc3c2)CCCCC4)cc1 | . | -6% | 2% | -19% | .
O=C(CSc1nnc(-c2ccncc2)o1)Nc1cccc(F)c1 | . | 21% | 24% | 2% | .
Cc1cc(/C=N/NC(=O)c2cc3ccccc3o2)c(C)n1C | . | -2% | -1% | 21µM* | .
Fc1ccc(CSc2ccc(-c3ccc4c(c3)OCO4)nn2)cc1 | 1% | 2% | -4% | ? | 7%
O=C(c1cc(-c2cccs2)on1)N1CCOCC1 | -10% | 2.8µM* | ? | 19µM* | ?
Cc1cc(C(=O)CN2C(=O)NC3(CCCc4ccccc43)C2=O)c(C)n1Cc1ccco1 (stereo not given) | 0% | 1% | 9% | ? | .
COc1cccc(N2CCN(C(=O)c3cccc(NC(=O)c4nsc5ccccc45)c3)CC2)c1 | . | . | . | 1.9µM* | .
Cc1cc(NO)nc(-c2ccc(Br)cc2)n1 | 1% | ? | 4.5µM* | 24µM* | 16µM*
O=C1C=C(N2CCCCCC2)C(=O)N1c1ccc(Cl)cc1 | . | 1.6µM* | 2.2µM* | 2.1µM* | .
Cc1nn(-c2ccccc2)c(Cl)c1/C=N/NC(=O)C1COc2ccccc2O1 (stereo not given) | -2% | -2% | -1% | 7.6µM* | 0%
NC(=S)NCCC[C@H](N)C(=O)O | . | 10%[46.1 µM] | 0%[46.1 µM] | . | -2%
Cc1ccc(NC(=O)c2ccccc2NC(=O)c2cccs2)cc1 | . | -9% | 4% | ? | .
c1cncc(-c2nc(-c3ccc4c(c3)OCCO4)cs2)c1 | . | 0.89µM* | 0.56µM* | 1.7µM* | .
CN(C)S(=O)(=O)c1cccc(NC(=O)c2ccc3c(c2)OCCO3)c1 | . | 3.2µM* | ? | 9.5µM* | .
NC1(C(=O)NC2(C(=O)O)CCCC2)CCCC1 | -4%[7.66 µM] | . | . | . | 1%[9.22 µM]
O=C(NNC(=S)Nc1ccccc1)c1cccs1 | -3% | ? | 1.6µM* | ? | 10µM*
O=C(O)c1cc(N=Nc2ccc([N+](=O)[O-])cc2)ccc1O | -3%[7.66 µM] | . | . | . | 14µM*!
COc1ccc(-c2cc(C(=O)Nc3ccc4c(c3)OCO4)no2)cc1 | . | 1% | -2% | 2% | 5%
COc1ccc2oc(=O)c(C(=O)Nc3ccc(C(=O)O)cc3)cc2c1 | . | . | . | 6.7µM* | -1%
O=C(O)C1CCCCC1C(=O)Nc1ccc(-c2ccccc2)cc1 (stereo not given) | 1% | 18% | ? | 17µM* | 27%
Cn1c2ccccc2c(=O)c2cc(C#Cc3ccsc3)ccc21 | . | ? | 2.8µM* | 2.4µM* | .
COc1ccc(OCC(=O)Nc2cccc(-c3nc4ccccc4o3)c2)cc1 | -8% | 4.5µM* | ? | ? | 66%
COc1ccc(/C=N/Nc2ncnc3c2[nH]c2ccc(C)cc23)c(OC)c1OC | . | 17% | 4% | ? | .
COc1ccc(C(=O)Nc2ccc3c(c2)nc(CCNC(C)=O)n3C)cc1 | 0% | 2.8µM* | ? | 12µM* | ?
NC(=S)Nc1cccc(Cl)c1 | . | -4% | -12% | 0% | .
